Rows were chosen to be rich in hits. Some 0.7% of all compounds tested hit in one or more screens of this group.
PINK1 modulator = A Quantitative High throughput Screen to Identify Chemical Modulators of PINK1 Expression. Potency, µM (top dose mostly 76.6 µM), for the others: top-dose activation (PINK1 increase), most hits filed as activators. PINK1 immunofluorescence, high-content cytometry, 24 h. AID 624263, 2012. 410,000 compounds, 0.2% hits; active = well fitted activation curve with a large enough effect; inconclusive = small, poorly fitted or top-dose-only effect; cell line not stated here; also: % of control where 0% means no effect; nearly all actives have a fitted effect of over 65% in size
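A stable cell line was treated with compounds at 5 concentrations for 24 hours, with CCCP as control. PINK1 levels and mitochondrial localization were measured by immunofluorescence with mitochondrial, cell and nuclear markers after fixation, read by laser-scanning cytometry.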
Vif-A3F inh = qHTS for Inhibitors of Vif-A3F Interactions: qHTS | HeLa A3F-eYFP + Vif (tagged APOBEC3F with the HIV-1 protein that degrades it), YFP fluorescence increase | Potency, µM (doses to about 46.1 µM), inactives show at the top dose activity, negative = active | 390,000 compounds, 0.2% hits; also: % of control where 0% means no effect; nearly all actives have a fitted effect of over 65% in size
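HeLa cells stably expressing Vif plus C-terminally eYFP-tagged A3F were seeded, incubated overnight at 37 deg C, dosed with compound, incubated overnight again at 37 deg C. Yellow fluorescence (Ex 488/Em 500-530) reported blocked Vif-mediated A3F-eYFP degradation.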
Epigenetic reg = Quantitative High-Throughput Screen for Regulators of Epigenetic Control | murine LDR cells, GFP reporter derepression, 30 h | 280,000 compounds, 0.2% hits | Potency, µM (series often up to 53.9 µM), for inactives: top-dose GFP activation, usual class: activators; also: % of control where 0% means no effect; nearly all actives have a fitted effect of over 60% in size
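Reporter derepression read as number of fluorescent GFP-positive objects, 20-120 um in size, counted by laser-scanning cytometer. Mouse LDR line with an epigenetically silenced CMV-GFP locus; compound incubation 30 h, 37 C.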
Vif-A3G inh = qHTS for Inhibitors of Vif-A3G Interactions: qHTS | HeLa A3G-eYFP + Vif (tagged APOBEC3G with the HIV-1 protein that degrades it), YFP fluorescence, overnight | AID 602310, 2012 | 410,000 compounds, 0.076% hits | Potency, µM (top dose mostly 46.1 µM), for inactives: at the top dose activity, negative = active, most hits filed as inhibitors; also: % is scaled to controls: 0 for no effect and ±100 for the full control effect; nearly all actives have a fitted effect of over 60% in size
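Read-out is eYFP fluorescence (Ex 488/Em 500-530) from Vif-expressing HeLa A3G-eYFP cells; more signal means A3G escaped Vif-mediated degradation. Cells plated overnight, compound pinned in, incubated overnight at 37 deg C.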
GLS inh = qHTS for Inhibitors of Glutaminase (GLS). GLS enzymatic activity, qHTS titration. 410,000 compounds, 0.21% hits. AID 624170, 2012. Potency, µM (top dose mostly 45.5 µM), without a hit: at the top dose activity change, negative = inhibition, hits mostly inhibitors; also: % is scaled to controls: 0 for no effect and ±100 for the full control effect
Target sequence (O94925 whole entry, looked up): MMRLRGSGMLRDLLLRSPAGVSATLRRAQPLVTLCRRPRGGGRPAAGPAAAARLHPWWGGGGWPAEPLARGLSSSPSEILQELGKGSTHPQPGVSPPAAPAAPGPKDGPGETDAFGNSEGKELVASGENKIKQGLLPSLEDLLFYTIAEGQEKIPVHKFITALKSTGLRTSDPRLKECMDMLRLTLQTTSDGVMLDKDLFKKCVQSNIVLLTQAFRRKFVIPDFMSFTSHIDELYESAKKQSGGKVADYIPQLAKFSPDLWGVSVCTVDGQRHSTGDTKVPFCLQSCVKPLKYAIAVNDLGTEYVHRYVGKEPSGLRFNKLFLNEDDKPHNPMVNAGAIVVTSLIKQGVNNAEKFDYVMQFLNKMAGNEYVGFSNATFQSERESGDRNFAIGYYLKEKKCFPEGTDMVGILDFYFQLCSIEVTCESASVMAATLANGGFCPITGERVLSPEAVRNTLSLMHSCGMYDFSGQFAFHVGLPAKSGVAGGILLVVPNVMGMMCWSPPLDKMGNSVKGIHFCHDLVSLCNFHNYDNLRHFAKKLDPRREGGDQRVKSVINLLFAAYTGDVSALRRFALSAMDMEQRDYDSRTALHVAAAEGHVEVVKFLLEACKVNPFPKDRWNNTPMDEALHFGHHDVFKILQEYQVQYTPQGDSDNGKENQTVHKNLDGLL
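Coupled fluorescence readout: glutamate oxidase/HRP/Amplex Red detect glutamate formed by hKGA from L-glutamine (1 mM solution added). Buffer 45 mM KH2PO4 pH 8.2, 0.02% Tween-20; reads at t0 and 30 min RT.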
The depositor's hits bear a star; ? = inconclusive; . = not tested or not shown; ! = not active in a repeat; [ ] = another dose, or the depositor's remark. Unless noted, calls follow the shape of the dose curve; as a rule, active = well fitted curve in the direction sought with a large enough effect; inconclusive = small, poorly fitted or top-dose-only effect, or another doubt; inactive = no such curve, though single readings can be large; an effect the other way counts as inactive or inconclusive. Potency is read from the fitted curve at half-maximal effect.

SMILES	PINK1 modulator	Vif-A3F inh	Epigenetic reg	Vif-A3G inh	GLS inh
COC1=C(OC)C(=O)C(Sc2ccc3ccccc3c2)=CC1=O	-4%	25µM*	.	?	10µM*
OC[C@H]1O[C@@H](n2cnc3c2NC=NC[C@H]3O)C[C@@H]1O	.	.	.	.	1%
C=CCN1C(=O)c2ccc(C(=O)N(CC(C)C)c3c(N)n(CCCC)c(=O)[nH]c3=O)cc2C1=O	3%	?	.	7.9µM*	-9%
COCC(=O)Nc1cc(C(=O)N2CCSCC2)cc2nc(-c3ccccc3)n(C)c12	1%	.	.	.	.
Nc1nonc1-c1nc2ccccc2n1CC(=O)Nc1cccc(C(F)(F)F)c1	2%	25µM*	?	?	4%
CC1CN(c2ncc(/C=N/NC(=O)c3ccccc3O)s2)CC(C)O1 (stereo not drawn)	0%	4%	2%	-2%	-10%
COc1ccccc1C(=O)N[C@@H]1c2ccccc2C2(CCN(Cc3c(O)cccc3OC)CC2)[C@H]1O	0%	.	.	.	.
O=C1CSC(=S)N1N=Cc1c[nH]c2ccc(Br)cc12	3%	-11%	.	-16%	20%
CCOc1cccc(/C=N/NC(=O)CC2C(=O)NN=C2C)c1O (stereo not drawn)	0%	2%	0%	-5%	5.6µM*
O=C(O)c1cc(-c2ccco2)nc2ccc(Br)cc12	1%	-2%	0%	0%	7.9µM*!
O=C1CN(C(=O)COc2cccc(F)c2)c2ccccc2N1	.	.	0%	.	.
Cc1cccc(C)c1-n1c(C)cc(/C=C2\NC(=O)NC2=O)c1C	-1%[38.3 µM]	0%	-6%	-12%	-1%
CC(=O)C[C@H]1[C@H](O[C@H]2[C@H](OC(C)C(=O)N[C@@H](C)C(=O)N[C@H](CCC(=O)N[C@@H](CCCCN)C(=O)N[C@H](C)C(=O)O)C(N)=O)[C@@H](NC(=O)O)C(O)O[C@@H]2CO)O[C@H](CO)[C@@H](O)[C@@H]1O (stereo partly drawn)	.	.	.	.	0%
COc1cc(C)c(CN2CCOc3ccc(C(O)c4cccnc4)cc3C2)cc1C (stereo not drawn)	0%	.	.	.	.
COc1ccc(C2(C(=O)NCC3Cc4cccc(-c5nc(C)cnc5C)c4O3)CCCC2)cc1 (stereo not drawn)	2%	.	.	.	.
Cc1oc(-c2cccc(NC(=O)C3CCCN(C)C3)c2)nc1CNC(=O)c1coc2c1C(=O)CCC2 (stereo not drawn)	1%	.	.	.	.
O=C(O)C1Nc2c(O)cccc2C2C=CCC12 (stereo not drawn)	?	-8%	2%	1%	13µM*
Cc1ccc(S(=O)(=O)c2c(C)cc(C)nc2Cl)cc1	2%	3%	-4%	0%	11µM*
O=[N+]([O-])c1ccc(NS(=O)(=O)c2ccc(Cl)c(Cl)c2)cc1	16µM*	.	.	-12%	20%
O=C(Nc1c2c(nn1-c1ccc(Cl)cc1)CS(=O)(=O)C2)c1ccc(Br)cc1	32µM*	1%	0%	-4%	-10%
O=C(O)c1ccccc1-c1c2cc(Br)c(=O)c(Br)c-2oc2c(Br)c(O)c(Br)cc12	.	.	.	.	-28%
COC(=O)c1c(OCc2cccnc2)cc(=O)n2c1CCN(C(=O)c1c3c(nn1C)CCCC3)CC2	0%	.	.	.	.
Cc1ccccc1N=C/C=C1/C=C(c2ccccc2)OC(C)(C)O1	-6%[38.3 µM]	-3%	22µM*	1%	23%
c1ccc2c(CCc3c[nH]c4ccccc34)ccnc2c1	1%	.	.	11µM*	.
COc1cc([N+](=O)[O-])cc(/C=C2/SC(=S)N(Cc3ccccc3)C2=O)c1O	35µM*	-17%	.	-18%	-13%
SMILES	PINK1 modulator	Vif-A3F inh	Epigenetic reg	Vif-A3G inh	GLS inh
C=CCNC(=S)N/N=C(\C)c1cccc(OC)c1	1%	?	?	1%	24%
Oc1ccc(/C=N/NC(=S)Nc2cccnc2)c(O)c1O	-1%	-9%	0%	-4%	4.5µM*
O=C(/C(=C/c1ccc(Cl)cc1)c1nc2ccccc2[nH]1)c1cccs1	-4%	4%	-1%	?	8%
CC1(C)SC(=S)N(/N=C/c2ccccc2)C1N(O)C(=O)Nc1ccc([N+](=O)[O-])cc1 (stereo not drawn)	32µM*	9%	-1%	0%	25%
COc1ccc(CN2CCC3(CC2)c2ccccc2[C@@H](NC(=O)c2ccccc2)[C@@H]3O)cc1O	0%	.	.	.	.
Cc1cc(C2=NNC(=NC3CC3)SC2)c(C)n1-c1ccccc1	40µM*	-2%	0%	1%	-7%
O=C(N/N=C/c1ccc(N2CCCCC2)o1)c1ccccc1	-1%	-1%	0%	-1%	-2%
O=S(=O)(O)c1cccc2c(N=Nc3ccc(O)c4ncccc34)cccc12	2%	7%	.	-1%	8.9µM*
O=C(O)CNC(=O)c1ccc2c(c1)OCCO2	13µM*	-3%	-1%	0%	2%
CCN(C(=O)CSc1nc(-c2ccccc2)no1)c1cccc(C)c1	13µM*	1%	-1%	-2%	-8%
O=C(c1ccco1)N(Cc1cc2cc3c(cc2nc1N1CCOCC1)CCC3)CC1CCCO1 (stereo not drawn)	0%	.	.	.	.
COc1cccc(NC(=O)CSc2nc3n[nH]c(C)c3c(=N)n2-c2cccc(OC)c2)c1	7%	4%	3%	-25%	-1%
COc1ccc(OC)c(/C=C2\NC(=O)NC2=O)c1	-2%	3%	.	1%	10%
CSc1nccc(-c2cc(Cl)c3c(c2)CC(CNC(=O)c2nonc2C)O3)n1 (stereo not drawn)	0%	.	.	.	.
CC(=O)Nc1ccc2c(O)cc(S(=O)(=O)O)cc2c1	4%	-23%	.	0%	10µM*
Cn1nccc1C(=O)NCC1CCC2(CCN(Cc3ccc(-c4ccc(Cl)cc4)o3)CC2)O1 (stereo not drawn)	-1%	.	.	.	.
c1ccc(-c2cn3nc(-c4ccccc4)c(-c4ccccc4)nc3n2)cc1	-1%	?	-1%	?	-6%
O=C1c2cccc3c(N4CCCCC4)ccc(c23)C(=O)N1c1ccc(O)cc1	?	?	?	7.9µM*	-13%
